Measured values reported in PubChem BioAssay AID686979 (National Center for Advancing Translational Sciences (NCATS), 2013).
Among all 420,000 compounds or so, about 50,000 (12%) were called active. About 26% were inconclusive and are not listed. The entries come from a sample that favours actives as a whole. A number with no mark means an inactive call. The call rests on the fitted dose curve; in most records, active means well fitted inhibition curve with a large enough effect; inconclusive means small, poorly fitted or top-dose-only effect; inactive means flat fitted curve, though single readings scatter.

Experiment: qHTS for Inhibitors of human tyrosyl-DNA phosphodiesterase 1 (TDP1): qHTS in cells in presence of CPT; further: nearly all actives have a fitted effect of over 55% in size
Conditions: chicken DT40 Tdp1-/-;hTDP1 cells + 20 nM CPT, ATP luminescence, 48 h; series mostly up to 46.2 µM; activity change, negative = growth inhibition: at the top concentration
In short: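 Cell growth measured by CellTiter-Glo luminescence after a minimum 48 h, 37 C compound exposure with 20 nM CPT in Tdp1-knockout DT40 cells stably expressing hTDP1, seeded 400/well; qHTS titration format.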
On the % scale 0 is the no-effect control and ±100 the full control effect; potency means the concentration at half of the fitted maximal effect.

First: CCC1OC(c2ccc([N+](=O)[O-])cc2)=Nc2ccccc21 (centres undefined)
Second: O=C(NNS(=O)(=O)Cc1ccccc1)c1ccc([N+](=O)[O-])cc1
The “activity change, negative = growth inhibition” value of the first is higher: 3.74% for the first, -13% for the second.

First: CC(NC(=O)c1ccco1)c1ccc2c(c1)OCO2 (centres undefined)
Second: O=C(O)CC/C(=C\c1cc2c(cc1Br)OCO2)c1nc2ccccc2s1
The “activity change, negative = growth inhibition” value of the first is lower: -3.51% for the first, 3.75% for the second.

Going from `COc1ccc(CCNC(=O)COC(=O)Cc2ccccc2F)cc1` to `COc1ccc(C(CNCC(=O)Nc2ccccc2F)N(C)C)cc1` (centres undefined), the “activity change, negative = growth inhibition” value rises from -7.27% to -3.81%.

Going from `O=C(NNC(=O)C1CCC1)c1ccccc1` to `CCS(=O)(=O)N1CCC(C(=O)N2CCN(c3ccccc3)CC2)CC1`, the “activity change, negative = growth inhibition” value falls from 0.324% to -9.24%.

First: CC1(C)c2[nH]c3ccccc3c2C[C@H]2C(=O)N(N)CC(=O)N21
Second: CC1CC(C)CN(CCCNC(=O)Cn2ncc3c([nH]c4ccccc43)c2=O)C1 (centres undefined)
The “activity change, negative = growth inhibition” value of the first is higher: 30.9% for the first, 0.742% for the second.

First: Nc1ncnc2c1ncn2[C@@H]1O[C@H](CNC(=O)[C@H](N)Cc2cccnc2)[C@@H](O)[C@H]1O
Second: COc1cccc(CN(C)C(=O)CC[C@H]2O[C@@H](n3cnc4c(NC(=O)c5ccccc5)ncnc43)[C@H](O)[C@@H]2O)c1
The “activity change, negative = growth inhibition” value of the first is higher: 0.794% for the first, -19.3% for the second.

First: CC(=O)N1CCOc2ccc(S(=O)(=O)N3CCC(C(=O)Nc4ccccc4F)CC3)cc21
Second: O=C(c1cccc(S(=O)(=O)Nc2ccccc2Cl)c1)N1CCN(C(=O)c2ccco2)CC1
The “activity change, negative = growth inhibition” value of the first is higher: -1.73% for the first, -7.9% for the second.

First: CN(CCO)S(=O)(=O)c1ccc2c(c1)C(=O)c1cc(S(=O)(=O)N(C)CCO)ccc1-2
Second: CN(C)S(=O)(=O)c1ccc(Cl)c(NC(=O)COC(=O)CC(NC(N)=O)c2ccc(Cl)cc2)c1 (centres undefined)
The “activity change, negative = growth inhibition” value of the first is higher: 3% for the first, -19.7% for the second.

Compared with `O=C1c2ccccc2C(=O)N1c1ccc(S(=O)(=O)N2CCOCC2)c2ccccc12`, `O=C1C(Cl)=C(N2CCOCC2)C(=O)N1c1ccccc1` is lower in “activity change, negative = growth inhibition” value: -5.84% for the first, -20.8% for the second.

Going from `CCCC/C=C/c1cccc2nncn12` to `CCc1nc(SCC(=O)Nc2ccccc2OC)n[nH]1`, the “activity change, negative = growth inhibition” value rises from -26.4% to 0.57%.

Compared with `CC(=O)c1ccc(N2CCN(S(=O)(=O)c3ccc4c(c3)CC(=O)N4C)CC2)cc1`, `CC(=O)N1CCN(C(=O)c2cccc(S(=O)(=O)Nc3ccc(C)cc3)c2)CC1` is higher in “activity change, negative = growth inhibition” value: -14.5% for the first, -5.91% for the second.

First: Cc1ccc2c(c1)N(CCCC(=O)NCc1cccnc1)C(=O)CO2
Second: Cc1ccc(Cn2c(C)c3cnn(CC(=O)NCCN4CCOCC4)c(=O)c3c2C)cc1
The “activity change, negative = growth inhibition” value of the first is higher: 13.5% for the first, -2.81% for the second.

Going from `Cc1nc(CC(=O)NNS(=O)(=O)c2ccc(F)c(Cl)c2)cs1` to `CN(CC(=O)NCCc1ccccc1)S(=O)(=O)c1cnc[nH]1`, the “activity change, negative = growth inhibition” value falls from 1.93% to -3.81%.

Compared with `CCOC(=O)C1CCN(Cc2nnc(-c3cccc(Br)c3)o2)CC1`, `COc1cc(NC(=O)NCC2CCN(Cc3ccc(C)cc3)CC2)cc(OC)c1OC` is higher in “activity change, negative = growth inhibition” value: -15.7% for the first, -8.33% for the second.

Going from `CCOc1ccccc1-n1c(SCC(=O)NCc2ccco2)nnc1-c1ccncc1` to `Cn1c(SCc2ccc(F)cc2)nnc1-c1ccncc1`, the “activity change, negative = growth inhibition” value falls from -3.89% to -10.9%.

Going from `O=C(N1CCCC1)C12CC3CC(C1)CC(C(=O)N1CCCC1)(C3)C2` to `CCCc1nc(SCC(=O)N2CCCC2)c2c(=O)n(C)c(=O)n(C)c2n1`, the “activity change, negative = growth inhibition” value falls from 0.242% to -6.82%.

Going from `O=C(Cc1c[nH]c2ccccc12)N/N=C/c1cccc(F)c1` to `CN(CC(=O)Nc1ccccc1F)CC(=O)Nc1ccccc1Br`, the “activity change, negative = growth inhibition” value falls from -2.53% to -2.65%.

Going from `O=C(CSCc1c(Cl)cccc1Cl)NN1C(=O)c2ccccc2C1=O` to `CCOC(=O)CNC(=O)CSc1ncccc1-c1nc2ccccc2[nH]1`, the “activity change, negative = growth inhibition” value rises from -19.9% to 10.4%.

Compared with `Cc1ccccc1CNC(=O)Cn1c(C)c2cnn(-c3ccccc3)c(=O)c2c1C`, `Cc1ccc(-c2nc(Cn3c(=O)cc(-c4ccccc4)c4c(C)nn(C)c43)c(C)o2)cc1` is lower in “activity change, negative = growth inhibition” value: -0.956% for the first, -16.3% for the second.

Compared with `COc1ccccc1C1=CC(=O)C[C@H](c2ccc(F)cc2)C1`, `CC(=O)Nc1ccc(Oc2ccc3c(c2)C(=O)NC3=O)cc1` is higher in “activity change, negative = growth inhibition” value: -29.5% for the first, 25.5% for the second.

Going from `COc1ccc(-c2nnc3n2CCCCC3)cc1` to `Nc1nonc1-n1nnc(C(=O)N/N=C/C2CCCCC2)c1-c1ccccc1`, the “activity change, negative = growth inhibition” value falls from 8.16% to -15%.

Going from `O=C(O)c1ccc([N+](=O)[O-])cc1Sc1ccsc1` to `O=C(CCn1nnc2ccccc21)OCC(=O)c1ccc([N+](=O)[O-])cc1`, the “activity change, negative = growth inhibition” value falls from -11.6% to -22.6%.

Compared with `COc1ccc(-c2nc3c(c(SCC(=O)Nc4ccc(C(=O)O)cc4)n2)Cc2ccccc2O3)cc1`, `COc1ccc(N(CC(=O)N/N=C/c2cccc3c2OCCO3)S(=O)(=O)c2ccc(NC(C)=O)cc2)cc1` is higher in “activity change, negative = growth inhibition” value: -18.6% for the first, 1.44% for the second.

Going from `CCOC(=O)Nc1ccc(NC(=O)OCC)cc1` to `CCOC(=O)Nc1ccc2c(c1)N(C(=O)CCN1CCN(CCO)CC1)c1ccccc1CC2`, the “activity change, negative = growth inhibition” value rises from -20.3% to -0.457%.

For `COc1ccc(Br)c2c1C(=O)CC2`, the “activity change, negative = growth inhibition” value was 5.78%.

With `COc1ccc(C(CCNCc2ccccc2F)c2ccc(F)cc2)cc1` (centres undefined) the Potency was 16.4 µM (active).
In the case of `COc1ccc(CC(N)C(=O)NC2C(O)[C@H](n3cnc4c(N(C)C)ncnc43)O[C@@H]2CO)cc1` (some centres undefined), the Potency is reported as 17.6 µM (active).
In the case of `CC(=O)c1ccc(N2CCN(C(=O)C3CCN(S(=O)(=O)c4ccc5c(c4)CC(C)N5C(=O)C4CC4)CC3)CC2)cc1` (centres undefined), the Potency is reported as 11.6 µM (active).
With `CCCCCCCNC(=O)C1(CC2CC(c3cccc(Br)c3)=NO2)CCN(C(=O)c2cc(OCC)c(OCC)c(OCC)c2)CC1` (centres undefined) the Potency was 23.1 µM (active).
With `Cc1ccc(Nc2nc(CSc3nnc(-c4ccncc4)n3-c3ccccc3C)cs2)cc1` the Potency was 13 µM (active).
With `CCCc1nc(SCC(=O)Nc2ccccc2OC)c2c(=O)n(C)c(=O)n(C)c2n1` the Potency was 14.6 µM (active).
With `CCCn1c2ccccc2c2cnn(CC(=O)NCC3CCN(Cc4ccc(C)cc4)CC3)c(=O)c21` the Potency was 20.6 µM (active).
In the case of `CC1CCCCN1CCCNC(=O)Cn1ncc2c([nH]c3ccccc32)c1=O` (centres undefined), the Potency is reported as “inactive”.
With `Cc1ccc(Cn2c(C)c3cnn(CC(=O)NCc4ccccc4)c(=O)c3c2C)cc1` the Potency was 2.91 µM (active).
With `O=C(Cn1ncc2c3ccccc3n(Cc3ccccc3)c2c1=O)NCc1ccccn1` the Potency was “inactive”.
For `CCCn1c2ccccc2c2cnn(CC(=O)NCCCOC(C)C)c(=O)c21`, the Potency was 23.1 µM (active).
With `CCOC(=O)Nc1ccc2c(c1)N(C(=O)CCCl)c1ccccc1[S@]2=O` the Potency was 4.61 µM (active).
For `CN(C(=N)N)c1ccc(/C=C2\C=Cc3ccccc32)cc1`, the Potency was 5.01 µM (active).
With `CCCCc1ccc(NS(=O)(=O)c2cccc(C(=O)N3CCCN(C)CC3)c2)cc1` the Potency was 23.1 µM (active).
In the case of `O=C(CC(n1cncn1)C(Cl)(Cl)Cl)c1ccc([N+](=O)[O-])cc1` (centres undefined), the Potency is reported as 16.4 µM (active).
